Most compounds without a hit are left out; they make up all but 1.8% or so of the library.
GSTO1 inh: inhibitors of recombinant GSTO1, primary screen, counter-screen for RBBP9 inhibitor project, biochemical, fluorescence polarization | Glutathione S-transferase omega-1 (Homo sapiens), P78417 | activity-based probe fluorescence polarization | inhibition, % at 5.96 µM | actives 1.1% (n = 300,000);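 active means inhibition above the campaign mean inhibition plus 3 SD, cut at about 35% in these data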;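 further: 0% = GSTO1-1 with DMSO and 100% = wells lacking GSTO1-1 enzyme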
PAD4 inh: human PAD4 inhibitors, primary screen, biochemical, fluorescence polarization, 1536-well format; recombinant PAD4, RCA probe fluorescence polarization; inhibition, % at 6.36 µM; actives 0.41% (n = 330,000); AID 485272, 2010;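 active means percent inhibition above a cutoff equal to the mean of all tested compounds plus 3 SD, cut at about 15% in these data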;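 further: 0% = PAD4 with RCA probe and DMSO and 100% = probe without PAD4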
Target sequence (Q9UM07 whole entry, looked up): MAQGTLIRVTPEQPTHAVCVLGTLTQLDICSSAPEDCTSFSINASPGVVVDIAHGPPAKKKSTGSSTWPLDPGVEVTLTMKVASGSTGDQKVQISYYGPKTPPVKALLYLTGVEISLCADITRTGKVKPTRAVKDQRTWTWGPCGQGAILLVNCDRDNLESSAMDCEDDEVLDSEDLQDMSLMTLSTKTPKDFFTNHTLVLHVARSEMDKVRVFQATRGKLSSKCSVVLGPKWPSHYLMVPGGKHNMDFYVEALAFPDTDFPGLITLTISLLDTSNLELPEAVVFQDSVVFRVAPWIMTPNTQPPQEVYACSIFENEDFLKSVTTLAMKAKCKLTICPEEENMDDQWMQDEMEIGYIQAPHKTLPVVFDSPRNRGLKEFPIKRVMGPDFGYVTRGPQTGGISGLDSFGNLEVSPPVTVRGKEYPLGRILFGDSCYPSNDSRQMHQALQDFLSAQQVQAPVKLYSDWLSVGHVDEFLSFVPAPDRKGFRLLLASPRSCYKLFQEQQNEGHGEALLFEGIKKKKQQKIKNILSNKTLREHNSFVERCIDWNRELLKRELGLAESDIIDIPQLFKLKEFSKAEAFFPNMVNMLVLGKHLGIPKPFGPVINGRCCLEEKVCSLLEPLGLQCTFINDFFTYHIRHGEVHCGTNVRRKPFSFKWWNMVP
LYPLA1 counter: LYPLA1 inhibitors, primary screen, counter-screen for PME1 inhibitor project, biochemical, fluorescence polarization, FP-Rh probe ABPP; actives 0.16% (n = 320,000); inhibition, % at 5.9 µM; recombinant LYPLA1; Acyl-protein thioesterase 1 (Homo sapiens), O75608;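 active means inhibition above the mean of all tested compounds plus 3 SD, set per campaign, cut at about 14% in these data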;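 further: inhibitors block serine hydrolase probe labeling of LYPLA1 so polarization falls; 0% = enzyme with DMSO and 100% = wells lacking LYPLA1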
PME-1 primary: PME-1 inhibitors via competitive probe labeling, primary screen, biochemical, fluorescence polarization, FP-Rh probe, HTS. inhibition, % at 5.9 µM. Protein phosphatase methylesterase 1 (Homo sapiens), Q9Y570. actives 0.53% (n = 320,000). recombinant PME-1. AID 2130, 2009;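 active means inhibition above the campaign mean of all compounds plus 3 SD, cut at about 26% in these data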;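 further: competitive labeling of PME-1 active site by serine hydrolase directed probe; 0% = PME-1 with DMSO and 100% = wells lacking PME-1 enzyme; inhibitors block probe labeling so polarization falls and inhibition rises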
Fam108B counter: mouse Fam108B serine hydrolase inhibitors, primary screen, counter-screen for RBBP9 inhibitor project, biochemical, fluorescence polarization. actives 0.33% (n = 300,000). inhibition, % at 9.51 µM. recombinant Fam108B, FP-Rh probe fluorescence polarization;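 active means inhibition above the screen mean inhibition plus 3 SD, computed separately per campaign, cut at about 18% in these data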;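 further: inhibitors lower polarization as less probe binds the enzyme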
LYPLA2 counter: LYPLA2 inhibitors, primary screen, counter-screen for PME1 inhibitor project, biochemical, fluorescence polarization, FP-Rh probe ABPP; Acyl-protein thioesterase 2 (Homo sapiens), O95372; inhibition, % at 5.9 µM; recombinant LYPLA2; AID 2177, 2009; actives 0.38% (n = 320,000);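 active means inhibition above the screen-wide mean plus 3 SD, limit set per campaign, cut at about 26% in these data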;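 further: 0% = LYPLA2 with DMSO and 100% = wells lacking LYPLA2 enzyme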
Fam108b confirm: mouse Fam108b serine hydrolase inhibitors, confirmation, counter-screen for RBBP9 inhibitor project, biochemical, fluorescence polarization, triplicate. shares compounds with Fam108B counter. recombinant Fam108b, FP-Rh probe fluorescence polarization. inhibition, % at 9.51 µM. actives 44% (n = 930);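 active means inhibition above a limit from the primary screen, the mean over all compounds plus 3 SD, cut at about 19% in these data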;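 further: 0% = median of active Fam108b wells and 100% = catalytically dead S170A mutant; inhibitors free the probe so polarization falls as inhibition rises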
Fam108b inh: inhibition of mouse Fam108b by HTS hits, late-stage follow-up, biochemical, gel-based ABPP, soluble recombinant form; shares compounds with Fam108B counter; fluorophosphonate probe; inhibition, % at 20 µM; actives 44% (n = 260); AID 588649, 2011; in the data active means inhibition above about 40%
* marks the source's active call; other numbers are inactive results; · = no result shown.

SMILES	GSTO1 inh	PAD4 inh	LYPLA1 counter	PME-1 primary	Fam108B counter	LYPLA2 counter	Fam108b confirm	others
Cc1cc(=O)[nH]c2ccc(S(=O)(=O)NCc3ccccc3)cc12	-2.7	-2.8	-1.5	-2.3	-0.5	-8.6	·
Clc1ccc(-c2nnc(CNC3CC3)o2)cc1	3.4	1.7	1.2	9.4	0.1	4.9	·
COc1ccc(N2C(=O)CSC23C(=O)Nc2ccccc23)cc1OC (stereo not drawn)	-3.0	6.7	-0.9	3.6	-2.5	0.2	·
Cc1ccc(C)c(-n2c3nc(=O)[nH]c(=O)c-3cc3cc([N+](=O)[O-])ccc32)c1	-10.3	3.1	5.7	36.0*	26.2*	10.0	34.9*	Fam108b inh=70.0*
CN(c1ccccc1)c1ccc(/C=C(\CCC(=O)O)c2nc3ccccc3s2)cc1[N+](=O)[O-]	34.3	8.0	6.2	10.9	20.2*	23.1	13.8
Cc1cccc2c(N=O)c(O)[nH]c12	-5.2	-8.5	7.2	53.1*	27.5*	12.1	24.1*
COc1cccc(C(=O)/C=C/Nc2ccc(S(=O)(=O)Nc3cccc(C(C)=O)c3)cc2)c1	-27.6	0.7	-19.8	-3.3	21.7*	-15.8	-11.4
O=[N+]([O-])c1ccccc1S(=O)(=O)N1CCN(S(=O)(=O)c2ccc3c(c2)OCCO3)CC1	·	-1.1	·	·	·	·	·
O=[N+]([O-])c1cc(Br)c(O)c(C=NNc2nnnn2-c2cccc3ccccc23)c1	·	·	·	·	·	·	·	Fam108b inh=0.0
CCN1CCc2c(sc(NC(=O)Nc3ccc(Cl)c(Cl)c3)c2C(N)=O)C1	-10.7	-6.0	13.8	56.7*	31.9*	14.3	4.1
Cc1ccc2nc(CSc3nc(C)ccc3C#N)[nH]c2c1	-2.2	-1.7	-5.7	4.2	41.6*	4.3	39.6*	Fam108b inh=55.0*
CSc1ccc(C2Nc3cccc4cccc(c34)N2)cc1	12.4	-5.0	-17.3	47.6*	18.8*	-20.5	6.1
CC(=O)Nc1ccc2c(c1)C(=O)c1ccccc1C2=O	4.5	1.5	-1.0	7.8	6.5	0.0	·
S=C(NCCOCCOCCNC(=S)Nc1ccccc1)Nc1ccccc1	6.0	-7.4	1.9	8.2	-0.4	6.3	·
O=C(N/N=C/c1ccc(-c2ccc(S(=O)(=O)Nc3ncccn3)cc2)o1)c1cc2ccccc2cc1O	-2.7	-3.6	-8.9	-2.9	23.6*	-21.1	20.4*
O=C(O)c1ccccc1NCc1ccco1	0.5	3.6	-2.5	-3.0	2.1	-3.2	·
CN(C)S(=O)(=O)c1cccc(NC(=O)COC(=O)c2cc(-c3cccc(Br)c3)nc3ccccc23)c1	-36.4	-0.6	-15.5	4.6	31.2*	-21.1	60.3*	Fam108b inh=90.0*
N#Cc1cc([N+](=O)[O-])ccc1N1CCN(c2ccccc2O)CC1	7.5	-1.9	1.2	5.4	2.7	15.1	·
COc1ccc(CCNC(=O)C2(C)CCC(=O)N2Cc2ccc(C)cc2)cc1OC (stereo not drawn)	-0.6	1.0	-0.7	-2.9	0.5	-0.6	·
O=C(Nc1ccc(Nc2ccccc2)cc1)Nc1ccccc1Cl	-5.3	-4.8	-17.5	31.4*	22.2*	-1.4	-1.9
CN(C)c1ccc(NC(=O)CSc2nc(N)c(C(=O)Nc3ccc(N(C)C)cc3)s2)cc1	19.7	2.0	-13.0	20.0	19.3*	1.1	-5.8
Cc1[nH]c2ccccc2c1/C=N/NC(=O)c1cccc(S(=O)(=O)Nc2cccc(C(F)(F)F)c2)c1	-30.5	0.5	-9.7	20.6	40.5*	-16.9	32.0*
COc1ccc(C)cc1N1C(=N)/C(=C2/Nc3ccccc3S2)C(c2ccccc2)C1=O (stereo not drawn)	4.3	4.6	-6.1	2.2	8.6	-4.1	·
Cc1ccc2nc(/C(C#N)=C\c3ccc(N4CCCCC4)c([N+](=O)[O-])c3)[nH]c2c1	-9.5	-3.9	-8.0	67.5*	31.0*	15.3	-0.2
CCN(CC)c1ccc(C2Nc3cccc4cccc(c34)N2)c(O)c1	30.0	-4.2	-8.6	47.5*	50.8*	0.7	53.5*	Fam108b inh=90.0*
SMILES	GSTO1 inh	PAD4 inh	LYPLA1 counter	PME-1 primary	Fam108B counter	LYPLA2 counter	Fam108b confirm	others
COc1cc(/C=N/NC(=O)CCn2c3ccccc3c3ccccc32)ccc1O	-1.3	-3.9	-6.1	13.1	24.3*	-2.7	2.0
COc1ccc(-c2cc(-c3ccc(OC)c(OC)c3)n[nH]2)c(O)c1	-20.1	-0.1	-9.0	11.0	19.6*	-1.2	6.3
CCN(CC)c1nc(N)c2c(N)n(-c3ccccc3C)c(=S)c(C#N)c2c1C#N	-6.0	-1.3	2.7	10.3	20.2*	10.2	7.2
COc1ccc(NS(=O)(=O)c2ccc3oc(Nc4ccc5c(c4)OCCO5)nc3c2)cc1	-31.9	-6.3	-20.8	32.2*	30.1*	-14.4	-1.1
Cc1ccc(-n2c(C)cc(/C=C3\SC(=O)NC3=O)c2C)cc1	2.5	-3.2	0.8	6.6	-1.2	0.6	·
COc1ccccc1Nc1ccc(NC(=O)c2cccc([N+](=O)[O-])c2C)cc1	-4.1	-3.4	-7.2	15.4	19.9*	4.9	-6.2
COc1ccc(S(=O)(=O)N(C(=O)C(C)C)c2ccc3oc(=O)sc3c2)cc1	15.2	14.0	4.2	1.8	4.9	1.2	·
CCN(CC(=O)Nc1cccc(OC)c1)CC(=O)Nc1cccc2ccccc12	·	1.8	-0.3	-2.0	·	12.9	·
N=c1oc2cc(O)ccc2cc1C(=O)Nc1ccc(Br)cc1	14.7	-6.7	6.1	8.9	33.0*	-2.6	164.0*	Fam108b inh=40.0*
O=c1[nH][nH]c(-c2ccccc2O)c1C(C[N+](=O)[O-])c1ccccc1 (stereo not drawn)	28.9	-8.1	1.2	-2.0	1.4	0.8	·
CC(Oc1ccc2cc(-c3ccccc3)c(=O)oc2c1)C(=O)NCC1CCC(C(=O)O)CC1 (stereo not drawn)	-14.2	-2.9	0.6	2.1	-0.8	6.3	·
N#CC(CO)(Cc1ccc(OC(F)F)cc1)c1nc2ccccc2[nH]1 (stereo not drawn)	6.3	1.1	-2.6	-11.3	2.5	0.2	·
Fc1cccc(C[n+]2csc3ccccc32)c1	3.3	11.8	-1.5	5.7	-3.3	3.5	·
COc1ccc(/C=N/Nc2cc(C)nc3ccc(Br)cc23)cc1	-7.3	-2.6	-8.9	35.5*	20.0*	-19.6	-0.9
O=[N+]([O-])c1cc(Cl)cc(/C=N/NC(=S)Nc2ccc(S(=O)(=O)N3CCOCC3)cc2)c1O	13.6	-8.1	13.4	18.6	39.4*	5.0	31.3*

Screens from PubChem.
